In all, about 33,000 sequences were measured (“E-score (-0.5 to 0.5)”: median about -0.036, highest 2% from about 0.37 on). This excerpt belongs to a sample that is enriched for the highest values.
molecular target: T1, Yer064c (UniProt P40041); test: PBM E-score (8-mer binding enrichment) (E-score (-0.5 to 0.5)); higher = stronger / more preferred TF binding; settings: protein concentration: 200 nM; construct: GST-full length
T1 sequence: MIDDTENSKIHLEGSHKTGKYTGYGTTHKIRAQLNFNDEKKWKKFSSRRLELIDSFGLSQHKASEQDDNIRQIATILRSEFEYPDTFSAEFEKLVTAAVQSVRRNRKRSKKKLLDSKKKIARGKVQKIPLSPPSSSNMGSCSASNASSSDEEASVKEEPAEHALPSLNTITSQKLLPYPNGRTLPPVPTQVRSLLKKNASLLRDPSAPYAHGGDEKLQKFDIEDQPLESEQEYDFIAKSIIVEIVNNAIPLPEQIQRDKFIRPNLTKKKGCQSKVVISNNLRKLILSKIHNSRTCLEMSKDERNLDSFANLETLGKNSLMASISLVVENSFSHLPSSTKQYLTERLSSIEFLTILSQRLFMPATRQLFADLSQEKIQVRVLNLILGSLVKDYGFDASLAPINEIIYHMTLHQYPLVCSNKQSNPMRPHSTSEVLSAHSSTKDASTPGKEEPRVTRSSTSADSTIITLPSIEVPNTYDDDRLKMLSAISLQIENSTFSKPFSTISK
How it was run: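 Detection of bound protein used fluorescent anti-GST, with scans normalised by masliner. The proteins were GST-tagged yeast transcription factors applied at about 100-200 nM to universal all-10-mer Agilent arrays made double-stranded by primer extension. Each ungapped eight-base word, pooled with its reverse complement, was scored with an E-score from the Universal PBM Analysis Suite.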

Sequence | PBM E-score
AATGGGGA | -0.288
ACGCTATG | -0.064
ACTCTCAT | 0.112
TCGAGCCA | -0.00283
ACAGACTC | 0.269
CGGTCAAG | -0.055
AATCAATG | 0.236
AAAGTCCT | 0.0605
AGGCATTG | -0.171
CGACTCAG | 0.45
TAGACTGA | 0.122
GTTCAAGA | 0.0547
ACGATTGA | 0.216
AATGAATG | -0.0293
AATGATTG | 0.358
TGGGCTAA | -0.0729
AAAGTGAG | 0.188
CCACTAAA | -0.0544
CTTACGTA | 0.131
CCTCTGTA | -0.108
CGTCTTCA | -0.115
AAGAGCGG | -0.214
TAGGGCCA | -0.307
AGCGCCGA | -0.00218
TATCATCA | 0.0107

Sequence | PBM E-score
AACTCATC | 0.33
AGTATGGC | 0.0363
GCCGTCGA | -0.0942
GACTACAA | 0.402
GAGGCGGA | -0.0783
ATGACTCG | 0.491
GGGACGCA | -0.165
ATGACTTA | 0.475
GACGAGTC | 0.408
GGTGGCTA | 0.181
CCTACCCA | -0.0884
CGGCAAGA | -0.115
CTCATGAA | 0.202
CCATAGCC | -0.0772
CGCTGAAC | -0.0322
CGAAAAAA | 0.0432
CTGATTTC | 0.222
GCTAGTCC | 0.0288
CGAGAATC | 0.117
CCCGGACC | -0.189
AGACTCTG | 0.301
ACTCAATG | 0.302
CAGTAGTC | 0.403
CTCGGTGA | 0.137
TATTCAAA | 0.135

Sequence | PBM E-score
AATTCGGT | 0.107
CATAATCG | 0.109
AAGACACG | -0.0488
AGACTATC | 0.35
CGGGACCA | -0.208
AAGGGGCC | -0.145
CCGGGTAA | -0.0414
CGTCTTAG | -0.188
ATCCCACG | 0.07
CCATGCCA | -0.113
AGAGAACA | -0.0209
GGTCGTAA | -0.0401
ATCTTCCG | -0.0471
ACGACTCG | 0.394
AGTGAGTA | 0.355
ACGGCTAT | -0.24
AATCAACT | 0.314
AAGACTGA | 0.347
GTACCGAC | -0.057
CCTTTACC | -0.149
CTAATTAG | 0.175
AGGGGGTC | -0.406
GCACTCAC | 0.0283
CCTTCTAG | -0.244
GGCGACCA | -0.416

Sequence | PBM E-score
ACCGGCAG | -0.243
AGTCACGC | 0.469
ACACGACT | 0.408
CCTGAGTA | 0.234
GAAAGAAA | -0.0206
GCTAATTA | 0.0849
CCCTCTTA | -0.103
TCCCCCGA | -0.176
CTTTGTAA | 0.173
TACTACTA | 0.0844
ACCATACT | 0.0817
CTATCATC | -0.0157
GGAAGTCA | 0.426
CCTACGAA | -0.211
AACCGTGT | 0.0249
ATAGGTCC | -0.0251
AAATGACT | 0.475
GATCATCC | 0.171
GCCATGAC | 0.307
GGGACTTA | -0.0167
ATGTAATC | 0.291
AGAGGTGC | -0.25
CCGGCAAG | -0.156
AAGACTCG | 0.373
ATTGACTC | 0.445

Sequence | PBM E-score
CTTAGTCC | 0.37
GGTCATTA | -0.0121
GCGACTAA | 0.442
GTTGACTA | 0.457
GAGTTGCC | -0.149
ATACCATG | 0.061
CCCGACTC | 0.389
CGTCTTCC | -0.0994
GGTATCAA | 0.0678
TGGCTCAA | 0.332
ACTGACTA | 0.447
CTACTTTC | 0.0258
CGGTTTAG | -0.1
AGTGACGC | -0.182
CTCGATTA | 0.186
GTACTCAA | 0.314
GGGGAGAC | -0.0271
TGACTACA | 0.476
CACGCAAG | -0.11
AAGGACTA | 0.375
GGTCTTCA | -0.144
ACCCTGTG | -0.0328
CAATCATC | 0.422
AGTCATAC | 0.486
AACTTCCG | 0.0922

Sequence | PBM E-score
AAGTCAGG | 0.341
AGTAATCA | 0.415
ACTCACCT | 0.338
CTAGTCGC | 0.316
GAAGACTC | 0.446
GATGAGTA | 0.429
ATATACTC | 0.103
ACTAATCA | 0.403
GGTAGGGA | -0.0117
CGTGACTA | 0.486
AACTCGAC | 0.0909
AACTGACA | -0.287
CATTCATA | 0.195
CATGACAA | -0.00212
CAATGCAC | 0.0625
CACTTGCG | -0.0335
AGTCGCCC | 0.403
CAAGCGAC | -0.0326
CTCGACTC | 0.34
CGACTAGC | 0.297
ACAGTCGT | 0.198
CCGGACTA | 0.103
AGCTAAGG | -0.317
CGGGAGTA | -0.0367
ATTCAGTG | 0.214

Sequence | PBM E-score
ACCAAAAA | 0.186
CATCTCGC | 0.0122
CGGTGGGC | -0.341
GATCACGC | 0.18
ACGGATGG | 0.0552
CCTCAGTC | 0.326
ACATCATC | 0.212
CAACGTAC | -0.0947
CTTAGTCA | 0.483
AATCAGTG | 0.239
AATCACAT | 0.398
ATGTCATC | -0.179
TGATTAAA | 0.418
CTACAGAC | -0.184
GACTACTA | 0.417
TGAAGTCA | 0.445
TAGTGCGA | -0.0974
AACTAAAC | -0.0459
CGTCGTAG | 0.0225
CGACTAAC | 0.43
CGGACTCA | 0.411
GAAGATCA | 0.02
